Rows were chosen to be rich in hits. Some 11% of all compounds tested hit in one or more screens of this group.
hNpr1 antagonist: Natriuretic polypeptide receptor (hNpr1) antagonism - Primary qHTS; 76,000 compounds, 1.6% hits; HEK293 hNpr1 GloSensor cGMP, ANP-stimulated luminescence; Potency, µM (doses to about 46.3 µM), for the others: top-dose activity change, negative = inhibition, usual class: inhibitors; Atrial natriuretic peptide receptor 1 (Homo sapiens), P16066; calls by dose curve; further: nearly all actives have a fitted effect of over 60% in size
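Compound pre-incubated 30 min at room temperature on GloSensor-loaded HEK293 cells stably carrying hNpr1 and the pGS-40F cGMP biosensor. Stimulation uses hNppA at 0.1 nM final; luminescence is taken at baseline and 20 min post-agonist.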
HEK293 tox: Cytotoxic Profiling in HEK 293 Cell Line of Diverse Libraries Using Quantitative High-Throughput Screening; HEK 293 viability, ATP luminescence (CellTiter-Glo), 48-72 h; Potency, µM (series often up to 115 µM), without a hit: at the highest dose activity change, negative = cytotoxicity, most hits filed as inhibitors; 94,000 compounds, 6.6% hits; AID 1345083, 2018; further: nearly all actives have a fitted effect of over 60% in size
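Read-out: CellTiter-Glo ATP luminescence. Cells: HEK 293, 250 cells/well. Exposure: 48 or 72 hr, 37 degree Celsius.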
Luciferase inh: Firefly luciferase inhibition profiling of diverse chemical library using quantitative high-throughput screening | purified P. pyralis luciferase, luminescence, biochemical | Potency, µM (top dose mostly 115 µM), actives largely listed as inhibitors | Luciferin 4-monooxygenase (Photinus pyralis), P08659 | 76,000 compounds, 2.5% hits; further: nearly all actives have a fitted effect of over 65% in size
Target sequence (P08659 whole entry, looked up): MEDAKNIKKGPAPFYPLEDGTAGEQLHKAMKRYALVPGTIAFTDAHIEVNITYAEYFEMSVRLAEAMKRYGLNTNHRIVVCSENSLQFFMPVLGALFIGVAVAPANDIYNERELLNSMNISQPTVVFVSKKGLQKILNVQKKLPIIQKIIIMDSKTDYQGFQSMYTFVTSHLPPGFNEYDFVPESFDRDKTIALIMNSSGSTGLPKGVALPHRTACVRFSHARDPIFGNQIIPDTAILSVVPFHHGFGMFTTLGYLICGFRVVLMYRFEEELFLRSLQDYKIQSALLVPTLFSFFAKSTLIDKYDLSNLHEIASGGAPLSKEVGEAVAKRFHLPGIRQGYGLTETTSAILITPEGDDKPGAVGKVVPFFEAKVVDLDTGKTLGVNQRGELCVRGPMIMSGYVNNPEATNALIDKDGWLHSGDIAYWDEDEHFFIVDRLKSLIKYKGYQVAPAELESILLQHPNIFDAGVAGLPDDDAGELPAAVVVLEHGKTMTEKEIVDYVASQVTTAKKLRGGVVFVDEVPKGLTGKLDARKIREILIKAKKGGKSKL
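Biochemical qHTS: compound (6-point titration) added to 10uM D-luciferin plus 10uM ATP in Tris acetate pH 7.5 buffer with Mg, Tween-20 and BSA, then purified enzyme at 10nM; light output imaged.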
3T3 cytotox: Cytotoxic Profiling in NIH 3T3 Cell Line of Diverse Libraries Using Quantitative High-Throughput Screening. AID 1345082, 2018. 94,000 compounds, 4.3% hits. NIH 3T3 viability, CellTiter-Glo ATP luminescence, 48-72 h. Potency, µM (titrated, usually from 96.7 µM), for the others: at the top dose activity change, negative = cytotoxicity, hits mostly inhibitors; further: nearly all actives have a fitted effect of over 55% in size
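Cytotoxicity was measured by CellTiter-Glo ATP luminescence after 48 or 72 h compound exposure at 37 °C. Mouse NIH 3T3 fibroblasts were seeded at 400 cells/well and dosed by 23 nL pin transfer.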
* hit, by the source's call; i = inactive; ? = inconclusive; / = no result shown; [ ] = another dose, or the depositor's remark. Unless noted, the call rests on the fitted dose curve; in most records, active means well fitted curve in the direction sought with a large enough effect; inconclusive means small, poorly fitted or top-dose-only effect, or another doubt; inactive means no such curve, though single readings can be large; an effect the other way counts as inactive or inconclusive. On the % scale 0 is the no-effect control and ±100 the full control effect; potency means the concentration at half of the fitted maximal effect.

SMILES	hNpr1 antagonist	HEK293 tox	Luciferase inh	3T3 cytotox
COc1ccc(-c2ccccc2C(=O)N2CCC(NC(=O)C(C)(C)C)CC2)nn1	/	i	/	-14%
O=C(NCCc1ccc(Cl)cc1)C1CCN(C(=O)c2ccc(-c3cccs3)cc2)CC1	/	45µM*	/	?
N[C@@H]1CC[C@H](C(=O)NCc2csc(N3CCCC3)n2)C1	1%	?	i	?
Cc1cccc(-c2nc3ccc(C(=O)N4CCOCC4)cc3o2)n1	/	32µM*	/	22µM*
CCCCn1c(=O)c(C(=O)N2CCN(C(=O)Cc3ccc(F)cc3)CC2)nc2cccnc21	/	-7%	/	-13%
O=C(NCc1ccc(F)cc1)C1CCN(C(=O)c2ccc(-c3cncnc3)cc2)CC1	/	-15%	/	?
COc1ccc(-n2nc3n(c2=O)CCN(Cc2cccnc2)C3)cc1	/	4%	/	?
COCCN1CCCN(C(=O)c2cccc(OC)c2)c2ccccc21	-3%	?	i	-25%
O=C(NC1CCC(O)CC1)C1CCCN(c2nc(-c3ccccc3)nc3c2CCC3)C1 (stereo not given)	-3%	?	i	?
COc1ccccc1-c1nc2nccc(-c3cc4ccccc4o3)n2n1	-10%	89µM*	i	?
CCCCOc1ccc(CN2C[C@@H]3C(=O)N(C)C(=O)[C@@H]3C2)cc1	-21%	?	28µM*	-8%
Cn1ncc(N2CCC(CNC(=O)c3ccccc3-n3cncn3)C2)cc1=O (stereo not given)	-1%	-15%	i	-13%
O=C(Nc1ccc(Cl)cc1)c1nc2c(o1)CCN(Cc1cnc[nH]1)CC2	?	?	71µM*	?
CN1CCN([C@@H]2[C@H](O)[C@H](CO)O[C@@H]2CNC(=O)c2ccco2)CC1	-1%[70.6 µM]	?	i	-31%[174 µM]
COc1cc(OC)c(NC(=O)N2c3ccccc3CC2c2nc(C3CC3)no2)cc1Cl (stereo not given)	-14%	-4%	i	-4%
COCc1ccc2c(c1)c(OC(C)(C)C(=O)NCC1CCOCC1)nn2Cc1cccnc1	5%	i	i	40µM*
Cc1ccc(CN2CCC3(CCC3N3CCOCC3)CC2)cc1C (stereo not given)	/	-2%	/	-15%
COc1ccc(-n2nc(C)c([C@H]3C=C[C@@H](OC(=O)Nc4ccc(Br)cc4)C3)c2C)cc1	11µM*	?	35µM*	?
O=c1n(-c2ccc(Cl)cc2)nc2n1CCN(Cc1cccc3ccccc13)C2	/	-25%	/	1%
CCC1Oc2ccc(NC(=O)Cc3ccccc3)cc2CN(Cc2ccc(OC)cc2)C1=O (stereo not given)	0%	?	i	?
CC(C)C(=O)N1CCC2(CC1)OC(=O)N(Cc1ccccc1C#N)C2(C)c1ccccc1 (stereo not given)	-3%[70.6 µM]	-9%[172 µM]	i	?
CCn1cc(C(=O)N2CCCC(C(=O)Nc3cccc(-c4cc5ccccc5[nH]4)c3)C2)cn1 (stereo not given)	-5%	40µM*	?	?
O=c1[nH]c(C2CCCN(Cc3ccc(C(F)(F)F)cc3)C2)nn1-c1ccc(Cl)cc1 (stereo not given)	-14%	0%	i	-31%
O=C(c1nc2cccnc2n(CCc2ccccc2)c1=O)N1CCN(Cc2ccccc2)CC1	/	?	/	-25%
O=C(NCc1ccc(F)cc1)c1cnc2n[nH]c(-c3ccccc3)c2n1	-26%[70.6 µM]	?	i	50µM*
SMILES	hNpr1 antagonist	HEK293 tox	Luciferase inh	3T3 cytotox
Fc1ccc2nc([C@H]3CCN(Cc4ccc(F)c(F)c4)C3)[nH]c2c1	?	56µM*	?	?
COc1ccc(CC(=O)NCCNC(=O)c2ccc(-c3cccc(OC)c3)cc2)cc1	/	?	/	-20%
CC1=C[C@@H](CN(C)CCc2ccccn2)[C@H](C(C)C)C[C@H]1Cc1nnc(-c2ccccc2)o1	-19%	?	i	?
COCCOc1ccc(-c2noc([C@@H]3CCCN3Cc3c[nH]c4ccccc34)n2)cn1	-9%[70.6 µM]	?	i	-23%[138 µM]
COc1ccc(Cn2c(=O)c(C(=O)Nc3ccc(F)cc3)nc3cccnc32)cc1	/	i	/	-12%
O=C(Nc1ccc2c(c1)OCO2)C1CCc2sc(C(=O)N3CCCC3)cc2C1 (stereo not given)	?	32µM*	?	22µM*
COCc1ccc2c(c1)c(OC(C)(C)C(=O)N1CC(O)C1)nn2CCC(C)C	-10%[70.6 µM]	-7%[172 µM]	i	?
COc1ccc(C(=O)Nc2ccc3c(c2)CN(C(C)c2ccc(F)cc2)C(=O)CO3)cc1OC (stereo not given)	-16%	?	i	?
COc1ccccc1C(=O)N1CCCn2nc(C)c(-c3cccnc3N3CCOCC3)c21	5%[70.6 µM]	i	i	?
O=C(NCCN1CCOCC1)c1cn2cc(-c3ccc(C(F)(F)F)cc3)sc2n1	/	-3%	/	-32%
COc1cccc(-c2ccnc(-c3nnc(C)n3Cc3ccccc3)c2)c1	-2%[70.6 µM]	?	i	79µM*
CC(C)c1nc2c(c(-c3ccc(Cl)cc3)n1)CCN(Cc1ccsc1)CC2	/	45µM*	/	?
CCN1c2cc(C(=O)Nc3ccc(Cl)c(F)c3)ccc2C(=O)N2CCCCCC21 (stereo not given)	0%	?	i	?
O=C1CCN(C[C@@H](O)COCc2ccccc2)c2ccc(F)cc2CN1Cc1ccccc1	/	45µM*	/	?
O=C(Nc1cccc2ccccc12)O[C@@H]1CO[C@H]2[C@@H]1OC[C@@H]2NS(=O)(=O)c1ccc2ccccc2c1	0%	?	i	79µM*
CC(=O)Nc1cccc(C(=O)N2CCC(c3n[nH]c(=O)n3-c3ccc(C)cc3)CC2)c1	-1%	-2%	i	i
O=C(c1ccc2nc(-c3ccccn3)oc2c1)N1CCCCC1	/	28µM*	/	20µM*
COc1cccc(C(=O)NC2CCCN(Cc3ccc(-c4cccc(OC)c4)cc3)C2)c1 (stereo not given)	/	32µM*	/	25µM*
COc1ccc(-c2cc(N3CCOCC3=O)c3cncn3c2)cc1OC	1%[70.6 µM]	-7%[172 µM]	i	?
CN(CCc1noc(C2CN(Cc3ccc(F)c(F)c3)C2)n1)C(=O)C1CC1	-3%	?	i	?
CN(C)c1ccc2ncc(Nc3cc(F)cc(N4CCOCC4)c3)n2n1	2%[70.6 µM]	?	?	?
NC(=O)Cc1c[nH]c2ncc(-c3ccc4c(c3)OCO4)cc12	-4%[70.6 µM]	-11%[172 µM]	63µM*	45µM*
CC1Oc2ccc(NC(=O)COc3ccccc3)cc2CN(Cc2ccccc2Cl)C1=O (stereo not given)	-5%	25µM*	i	?
O=C(NC1CCCN(c2ccc3nnc(-c4ccccc4)n3n2)C1)c1ccc(F)cc1 (stereo not given)	/	i	/	-26%
Cn1ccc2c(C(=O)NCCc3cnc[nH]3)nc(-c3cccnc3)cc21	0%[70.6 µM]	-24%[172 µM]	i	45µM*
COCC(=O)N1CCCN(CCc2ccccc2)c2ccccc21	-12%	35µM*	i	-29%
COCC(=O)N1CCCC1C(=O)N1CCC2(CC1)CC(=O)Nc1ccccc1O2 (stereo not given)	/	-12%	/	-5%

High-throughput results (PubChem)
